Drawing on PubChem BioAssay (NCI), this text covers growth for 32 molecules.

Values joined by “and” are separate entries in the source; they are usually repeats but may differ in a detail not shown here. Identical values can stand only once. The panel holds about 83,000 compounds, 20% with a hit somewhere; the sample as a whole holds those more often.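 A percent growth of 40 corresponds to 60% growth inhibition; 0 means no net growth; -100 means all cells died. Active threshold: below 10.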 Active and inactive are the calls of the source. Where a SMILES comes first, the peptide text is derived from it. The star is where a group is joined. Trt = c1ccc(C(c2ccccc2)(c2ccccc2)*)cc1; Cbz = O=C(OCc1ccccc1)*

The test system of the first assay is IGROV1 ovarian. In words: NCI-60 one-dose screen, 48 h (100 = growth as untreated, 0 = no growth, -100 = all killed). To be noted: 10 µM unless noted.
For `O=[N+]([O-])c1ccc(N=Nc2ccc(O)cc2O)cc1`, the growth was 76.5% (inactive).
On the same count and under the same terms, to `CCC(CC)COC(=O)c1ccc(O)c(O)c1` belongs 37.5% (inactive); to `CCC(c1cccc(O)c1)C(CC)c1cccc(O)c1` (stereo unspecified), 72.4% (inactive).
Turning to `COC(=O)C(CSC(c1ccccc1)(c1ccccc1)c1ccccc1)NC(=O)C(CC(N)=O)NC(=O)OCc1ccccc1` (stereo not drawn) (Cbz-Asn-Cys(Trt)-OMe; configuration not given here), the growth is 48.6% (inactive).
Regarding `CCC(=O)Sc1ccccc1C(=O)Nc1ccc(Cl)cc1`, the growth was 71.2% (inactive).
On to `Nc1ncnc2c1ncn2C1OC(CO)C(O)C1O` (stereo unspecified), for which the growth was 109% (inactive) and 104% (inactive).
Regarding `Cc1ccc2c(ccc3c[n+]4c5ccccc5ccc4n32)c1`, the growth was 27% (inactive).
Same read-out and setting: then `O=C(Nc1ccc(F)cc1)ON=C1CCCCC1`, with 102% [100 µM] (inactive).
Same read-out and setting: to `CC1=CC(O)C2CC1C2(C)C` (stereo unspecified) belongs 101% (inactive) and 99.3% (inactive); to `O=C(CC1(O)C(=O)Nc2c(Cl)ccc(Cl)c21)c1ccc(Cl)cc1Cl` (stereo unspecified), 97.6% (inactive).
Same read-out and setting: then `O=C1N[C@H]2[C@H](CS[C@H]2CCCCC(=O)N(CCP(c2ccccc2)c2ccccc2)CCP(c2ccccc2)c2ccccc2)N1`, with -47.4% (active); and `C=C(Cl)C(=NC(C)(C)C)Nc1ccccc1C`, with 119% (inactive).
Take `Cc1ccnc(NC(c2ccccc2)c2ccc3cccnc3c2O)c1` (stereo unspecified): the growth was 36.5% (inactive).
Still for that read-out and setting: to `Cc1cc2nc(CS)[nH]c2cc1C` belongs 74.5% (inactive); to `O=C(O)C1C2CC3C(OC(=O)C31)C2Br` (stereo unspecified), 103% (inactive) and 114% (inactive); to `Cc1ccnc2c1ccc1c(C)ccnc12`, 23.8% (inactive).
Same read-out and setting: to `COc1ccccc1/C=C\C(=O)c1ccccc1` belongs 64.4% (inactive).

The subject of the next assay is OVCAR-3 ovarian. The assay is described as above. The following applies: 10 µM unless noted.
Turning to `COc1cc(/C=C/C(C)=O)ccc1O`, the growth was 100% (inactive) and 106% (inactive).
Same read-out and setting: to `CC(C)(C)CC(C)(C)c1ccc(OCCSC(=N)N)cc1` belongs 46.7% (inactive).
Take `COc1ccc(N=N/N=c2\sc3cc(OC)ccc3n2C)cc1`: the growth was 97.8% (inactive).
Same read-out and setting: then `O=C(Oc1cccc2cccnc12)c1ccccc1`, with 7.19% (active) and 115% (inactive); and `S=C(NCCNC(=S)[S][Sn]([c]1ccccc1)([c]1ccccc1)[c]1ccccc1)[S][Sn]([c]1ccccc1)([c]1ccccc1)[c]1ccccc1`, with -98.5% (active); and `C[N+](C)=c1ccc2nc3c(cc(NCCCNc4cc5oc6cc(=[N+](C)C)ccc-6nc5c5ccccc45)c4ccccc43)oc-2c1`, with -54.5% (active).
Same read-out and setting: to `C[n+]1c(/C=C/c2ccc([N+](=O)[O-])cc2)ccc2ccccc21` belongs 99.5% (inactive).
With `CCC(CCCN(CC)CCc1ccccc1)OC(=O)c1cc(OC)c(OC)c(OC)c1` (stereo unspecified), the growth was 92.2% (inactive).
On the same count and under the same terms, then `O=C(/C=C\c1ccccc1)N1c2ccccc2CC1c1c[nH]c2ccccc12` (stereo unspecified), with 75% (inactive); and `OC(CNc1ccnc2cc(Cl)ccc12)CNc1ccnc2cc(Cl)ccc12`, with 43.6% (inactive); and `COC(=O)c1nc(=S)[nH]c(C(=O)OC)c1C(=O)c1ccccn1`, with 34.5% (inactive).
On the same count and under the same terms, to `Cc1ccc(N=C=C(c2ccccc2)c2ccccc2)cc1` belongs 118% (inactive); to `NC(=S)N/N=C/c1ccc(Cl)s1`, 105% (inactive).
On the same count and under the same terms, to `O=[N+]([O-])c1ccc2c(N=Nc3ccc4ccccc4c3O)c(O)cc(S(=O)(=O)O)c2c1` belongs 41.4% (inactive).
`CC(=Nc1ccc(N(C)C)cc1)c1ccccc1`: the growth was 25.3% (inactive).
The same measure, in the same setting: then `O=[N+]([O-])c1ccc(N=Nc2ccc(O)cc2O)cc1`, with 54.8% (inactive); and `CCC(CC)COC(=O)c1ccc(O)c(O)c1`, with 78.1% (inactive); and `CCC(c1cccc(O)c1)C(CC)c1cccc(O)c1` (stereo unspecified), with 77.3% (inactive).
On the same count and under the same terms, to `COC(=O)C(CSC(c1ccccc1)(c1ccccc1)c1ccccc1)NC(=O)C(CC(N)=O)NC(=O)OCc1ccccc1` (stereo not drawn) (Cbz-Asn-Cys(Trt)-OMe; configuration not given here) belongs -5.78% (active); to `CCC(=O)Sc1ccccc1C(=O)Nc1ccc(Cl)cc1`, 39.9% (inactive).
On the same count and under the same terms, then `Nc1ncnc2c1ncn2C1OC(CO)C(O)C1O` (stereo unspecified), with 116% (inactive) and 89.8% (inactive) and 108% (inactive); and `Cc1ccc2c(ccc3c[n+]4c5ccccc5ccc4n32)c1`, with -43.2% (active); and `O=C(Nc1ccc(F)cc1)ON=C1CCCCC1`, with 108% [100 µM] (inactive).
For `CC1=CC(O)C2CC1C2(C)C` (stereo unspecified), the growth is 110% (inactive) and 113% (inactive).
